Holding throughout (design): scale not given: direction of the effect not stated beside the values
Assay [1] deals with Protein translocase subunit SecA (Escherichia coli (strain K12)) (UniProt P10408). The experiment in a line: Assay to Identify E. coli SecA ATPase Inhibitors. In kind it is functional. The conditions noted are these: 30 µM.
For assay [2], the target named is T1, Ubiquitin-activating enzyme e1, putative (Leishmania donovani (strain BPK282A1)) (UniProt E9BSI1).
T1 sequence (whole entry): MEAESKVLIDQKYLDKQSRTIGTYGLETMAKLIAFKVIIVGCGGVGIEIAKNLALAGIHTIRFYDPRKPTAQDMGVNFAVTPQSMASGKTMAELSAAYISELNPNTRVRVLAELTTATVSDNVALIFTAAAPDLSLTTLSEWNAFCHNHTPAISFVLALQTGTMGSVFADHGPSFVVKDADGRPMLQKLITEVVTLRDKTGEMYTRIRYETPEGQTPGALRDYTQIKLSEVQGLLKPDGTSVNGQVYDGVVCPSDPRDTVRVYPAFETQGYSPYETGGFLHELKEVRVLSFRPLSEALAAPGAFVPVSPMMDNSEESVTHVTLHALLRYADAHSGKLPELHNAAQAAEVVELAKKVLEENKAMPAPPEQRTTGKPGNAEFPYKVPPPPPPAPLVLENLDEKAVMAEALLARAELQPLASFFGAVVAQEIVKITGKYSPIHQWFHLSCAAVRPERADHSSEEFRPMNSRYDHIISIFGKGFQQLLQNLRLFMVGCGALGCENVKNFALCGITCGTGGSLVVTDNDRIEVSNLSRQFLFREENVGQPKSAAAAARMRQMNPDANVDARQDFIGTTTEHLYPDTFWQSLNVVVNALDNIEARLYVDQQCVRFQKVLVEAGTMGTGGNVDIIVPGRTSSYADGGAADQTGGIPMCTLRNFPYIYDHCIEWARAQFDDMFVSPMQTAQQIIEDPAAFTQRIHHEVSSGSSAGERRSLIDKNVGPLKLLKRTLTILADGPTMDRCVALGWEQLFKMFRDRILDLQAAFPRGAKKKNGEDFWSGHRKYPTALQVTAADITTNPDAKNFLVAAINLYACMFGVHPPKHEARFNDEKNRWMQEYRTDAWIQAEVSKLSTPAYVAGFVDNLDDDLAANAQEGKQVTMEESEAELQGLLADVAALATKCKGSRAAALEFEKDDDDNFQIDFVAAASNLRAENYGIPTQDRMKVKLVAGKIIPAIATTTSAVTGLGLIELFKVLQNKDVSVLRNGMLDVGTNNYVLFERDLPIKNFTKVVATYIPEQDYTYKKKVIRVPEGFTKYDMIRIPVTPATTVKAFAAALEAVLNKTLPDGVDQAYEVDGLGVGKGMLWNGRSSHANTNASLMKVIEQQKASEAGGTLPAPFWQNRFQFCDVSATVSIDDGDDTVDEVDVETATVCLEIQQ
The experiment in a line: Leishmania donovani Ubiquitin Activating Enzyme (LdE1). Particulars: 30 µM. In kind it is functional.

Assay [3] addresses AMP-activated protein kinase, AMPK (Homo sapiens) (UniProt P54646+O43741+P54619+Q9UGJ0+Q9Y478+Q13131+Q9UGI9). The experiment in a line: AMP-dependent Kinase enzyme assay. An in vitro enzyme assay that detects ADP turnover that is directly proportional to AMPK activity. This uses naive AMPK that is activated during the assay with MK-8722. It is filed as functional. The conditions noted are these: 30 µM.

In assay [4] the target is Sialic acid-binding Ig-like lectin 9 (Homo sapiens) (UniProt Q9Y336). The experiment in a line: Hs-Siglec9 ALPHAscreen SOP 20170721. Particulars: 10 µM.
The next assay concerns Trypanosoma cruzi. As to the kind of experiment: Trypanosoma cruzi phosphomannomutase and mannose-1-phosphate guanylyltransferase assay. In kind it is functional. The conditions noted are these: 10 µM.
Assay [5] has as its target T2, Arginase-2, mitochondrial (Homo sapiens) (UniProt P78540).
T2 sequence (whole entry): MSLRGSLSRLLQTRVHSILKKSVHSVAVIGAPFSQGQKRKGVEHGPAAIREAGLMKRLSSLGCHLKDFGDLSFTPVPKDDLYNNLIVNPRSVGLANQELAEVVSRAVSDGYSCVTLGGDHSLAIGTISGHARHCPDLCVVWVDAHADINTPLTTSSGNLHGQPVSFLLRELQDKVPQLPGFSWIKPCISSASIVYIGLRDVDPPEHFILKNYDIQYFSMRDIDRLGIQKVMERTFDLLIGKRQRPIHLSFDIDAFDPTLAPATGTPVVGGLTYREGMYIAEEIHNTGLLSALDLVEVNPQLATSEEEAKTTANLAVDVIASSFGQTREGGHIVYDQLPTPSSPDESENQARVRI
The experiment in a line: in vitro enzyme assay to detect the production of urea directly proportional to the activity of Arginase II. Also: in the data most compounds retested in dose-response had high values. It is filed as functional. The conditions noted are these: 33.3 µM.

Assay [6] has as its target T3, Proteasome subunit beta (Trypanosoma cruzi) (UniProt O96673).
T3 sequence (whole entry): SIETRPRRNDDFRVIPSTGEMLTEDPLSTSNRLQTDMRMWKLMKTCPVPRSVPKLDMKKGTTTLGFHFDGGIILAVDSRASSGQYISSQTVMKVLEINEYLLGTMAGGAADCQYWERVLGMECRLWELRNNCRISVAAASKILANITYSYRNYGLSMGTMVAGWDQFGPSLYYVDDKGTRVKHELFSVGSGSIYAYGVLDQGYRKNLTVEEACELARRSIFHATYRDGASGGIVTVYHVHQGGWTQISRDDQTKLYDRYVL
The experiment in a line: Trypanosoma cruzi proteasome chymotrypsin-like activity (TcProtChymo) assay. Also: in the data most compounds retested in dose-response had high values. It is filed as functional. The conditions noted are these: 9.37 µM.

The species entered for the next assay is Homo sapiens. As to the kind of experiment: To identify inhibition of the IFN signalling (Jak-Stat) pathway via expression of an eGFP reporter gene under the control of an IFN-stimulated response element (ISRE) containing MxA promoter. In kind it is functional. Particulars: 30 µM. (In a reporter assay the amount or activity of a reporter protein is the signal.)

Assay [7] deals with T4, Tyrosyl-tRNA synthetase, putative (Trypanosoma cruzi (strain CL Brener)) (UniProt Q4DSP6).
T4 sequence (whole entry): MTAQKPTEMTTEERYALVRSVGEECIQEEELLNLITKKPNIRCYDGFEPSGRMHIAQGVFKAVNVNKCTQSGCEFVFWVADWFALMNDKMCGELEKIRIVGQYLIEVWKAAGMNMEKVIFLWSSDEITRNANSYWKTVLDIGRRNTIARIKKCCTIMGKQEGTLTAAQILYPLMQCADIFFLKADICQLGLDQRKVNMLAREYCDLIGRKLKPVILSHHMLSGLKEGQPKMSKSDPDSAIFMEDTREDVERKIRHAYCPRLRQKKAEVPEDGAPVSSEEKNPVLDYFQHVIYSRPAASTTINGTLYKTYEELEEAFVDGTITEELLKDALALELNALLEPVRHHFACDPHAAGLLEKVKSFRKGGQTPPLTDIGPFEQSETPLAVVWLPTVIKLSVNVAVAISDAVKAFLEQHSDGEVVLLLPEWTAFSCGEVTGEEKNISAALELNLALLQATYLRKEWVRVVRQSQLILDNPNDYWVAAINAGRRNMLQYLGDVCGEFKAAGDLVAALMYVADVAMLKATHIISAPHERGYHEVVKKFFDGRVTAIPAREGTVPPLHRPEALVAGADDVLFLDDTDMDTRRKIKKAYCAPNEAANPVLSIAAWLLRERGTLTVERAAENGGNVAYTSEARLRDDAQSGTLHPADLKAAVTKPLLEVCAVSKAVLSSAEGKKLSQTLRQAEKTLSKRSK
As to the kind of experiment: Trypanosoma cruzi tyrosyl tRNA synthetase (TcYRS) _High Tyrosine SOP. Also: in the data most compounds retested in dose-response had high values. It is filed as functional. Particulars: 30 µM.

The target of assay [8] is T4, Tyrosyl-tRNA synthetase, putative (Trypanosoma cruzi (strain CL Brener)). As to the kind of experiment: Trypanosoma cruzi tyrosyl tRNA synthetase (TcYRS) SOP. It is filed as functional. Particulars: 30 µM.
Assay [9] addresses Chromo domain-containing protein 1 (Saccharomyces cerevisiae (strain ATCC 204508 / S288c) (Baker's yeast)) (UniProt P32657). As to the kind of experiment: ScCHD-1 Enzyme Inhibition Assay. Also: in the data most compounds retested in dose-response had high values. The conditions noted are these: 30 µM. It is filed as functional.

Results on eleven compounds are retold here after ChEMBL document CHEMBL3988442, “University of Dundee, Small-Polar-MMV Screening Library” (2021).

The structures appear in SMILES notation. For some of these results: Entries with a potency or affinity are not part of this list.

Sequence of Sialic acid-binding Ig-like lectin 9 (Homo sapiens) (Q9Y336 whole entry): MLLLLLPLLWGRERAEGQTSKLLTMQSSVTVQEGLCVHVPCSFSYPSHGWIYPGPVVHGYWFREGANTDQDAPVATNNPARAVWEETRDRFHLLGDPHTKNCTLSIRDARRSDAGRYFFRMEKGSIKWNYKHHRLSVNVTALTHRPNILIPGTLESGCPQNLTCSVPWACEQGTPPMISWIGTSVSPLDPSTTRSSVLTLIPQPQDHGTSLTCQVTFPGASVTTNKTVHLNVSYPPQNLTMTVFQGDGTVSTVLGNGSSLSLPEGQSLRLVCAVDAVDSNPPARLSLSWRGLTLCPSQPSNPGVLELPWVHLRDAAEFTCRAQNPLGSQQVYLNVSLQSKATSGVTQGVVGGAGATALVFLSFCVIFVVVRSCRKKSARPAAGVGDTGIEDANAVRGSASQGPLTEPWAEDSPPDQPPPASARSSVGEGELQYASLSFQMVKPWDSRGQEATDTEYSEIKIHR
Sequence of Chromo domain-containing protein 1 (Saccharomyces cerevisiae (strain ATCC 204508 / S288c) (Baker's yeast)) (P32657 whole entry, the tested form may be a part): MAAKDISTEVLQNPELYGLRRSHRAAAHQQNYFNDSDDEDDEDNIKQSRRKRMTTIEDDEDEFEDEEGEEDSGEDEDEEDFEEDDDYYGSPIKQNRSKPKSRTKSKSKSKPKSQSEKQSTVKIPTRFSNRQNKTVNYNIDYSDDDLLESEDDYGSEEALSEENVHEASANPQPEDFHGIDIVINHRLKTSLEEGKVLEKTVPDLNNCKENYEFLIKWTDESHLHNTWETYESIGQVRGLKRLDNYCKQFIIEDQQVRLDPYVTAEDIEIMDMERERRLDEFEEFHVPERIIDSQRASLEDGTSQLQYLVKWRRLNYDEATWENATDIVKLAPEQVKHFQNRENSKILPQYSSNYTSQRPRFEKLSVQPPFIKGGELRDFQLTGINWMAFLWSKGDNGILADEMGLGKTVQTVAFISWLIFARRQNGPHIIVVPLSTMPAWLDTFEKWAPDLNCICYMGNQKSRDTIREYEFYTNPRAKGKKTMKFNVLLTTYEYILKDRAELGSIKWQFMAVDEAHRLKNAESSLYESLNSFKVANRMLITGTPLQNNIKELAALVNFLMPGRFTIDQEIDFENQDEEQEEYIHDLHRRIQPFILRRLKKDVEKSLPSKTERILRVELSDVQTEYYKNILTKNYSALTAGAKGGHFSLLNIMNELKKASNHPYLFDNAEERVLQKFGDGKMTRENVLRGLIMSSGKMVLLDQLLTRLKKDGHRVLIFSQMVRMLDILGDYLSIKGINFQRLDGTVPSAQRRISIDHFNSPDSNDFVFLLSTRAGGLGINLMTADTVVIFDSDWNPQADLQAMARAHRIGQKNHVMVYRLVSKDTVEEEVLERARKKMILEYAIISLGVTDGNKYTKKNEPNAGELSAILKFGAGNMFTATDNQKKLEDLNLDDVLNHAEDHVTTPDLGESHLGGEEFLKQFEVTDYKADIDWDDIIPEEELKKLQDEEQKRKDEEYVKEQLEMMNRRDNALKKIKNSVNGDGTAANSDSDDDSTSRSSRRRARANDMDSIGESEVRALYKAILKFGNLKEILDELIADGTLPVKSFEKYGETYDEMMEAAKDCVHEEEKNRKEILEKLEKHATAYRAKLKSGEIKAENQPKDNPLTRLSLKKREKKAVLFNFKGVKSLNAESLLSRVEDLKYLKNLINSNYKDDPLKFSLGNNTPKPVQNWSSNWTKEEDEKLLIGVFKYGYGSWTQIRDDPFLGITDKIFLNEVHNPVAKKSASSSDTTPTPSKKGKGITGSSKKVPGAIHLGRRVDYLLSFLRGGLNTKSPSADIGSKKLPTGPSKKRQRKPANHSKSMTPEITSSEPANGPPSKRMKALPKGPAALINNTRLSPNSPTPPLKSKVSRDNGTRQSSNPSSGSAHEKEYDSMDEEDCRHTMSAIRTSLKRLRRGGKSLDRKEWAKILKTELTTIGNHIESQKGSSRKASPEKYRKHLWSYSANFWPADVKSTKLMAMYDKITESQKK
Sequence of Protein translocase subunit SecA (Escherichia coli (strain K12)) (P10408 whole entry): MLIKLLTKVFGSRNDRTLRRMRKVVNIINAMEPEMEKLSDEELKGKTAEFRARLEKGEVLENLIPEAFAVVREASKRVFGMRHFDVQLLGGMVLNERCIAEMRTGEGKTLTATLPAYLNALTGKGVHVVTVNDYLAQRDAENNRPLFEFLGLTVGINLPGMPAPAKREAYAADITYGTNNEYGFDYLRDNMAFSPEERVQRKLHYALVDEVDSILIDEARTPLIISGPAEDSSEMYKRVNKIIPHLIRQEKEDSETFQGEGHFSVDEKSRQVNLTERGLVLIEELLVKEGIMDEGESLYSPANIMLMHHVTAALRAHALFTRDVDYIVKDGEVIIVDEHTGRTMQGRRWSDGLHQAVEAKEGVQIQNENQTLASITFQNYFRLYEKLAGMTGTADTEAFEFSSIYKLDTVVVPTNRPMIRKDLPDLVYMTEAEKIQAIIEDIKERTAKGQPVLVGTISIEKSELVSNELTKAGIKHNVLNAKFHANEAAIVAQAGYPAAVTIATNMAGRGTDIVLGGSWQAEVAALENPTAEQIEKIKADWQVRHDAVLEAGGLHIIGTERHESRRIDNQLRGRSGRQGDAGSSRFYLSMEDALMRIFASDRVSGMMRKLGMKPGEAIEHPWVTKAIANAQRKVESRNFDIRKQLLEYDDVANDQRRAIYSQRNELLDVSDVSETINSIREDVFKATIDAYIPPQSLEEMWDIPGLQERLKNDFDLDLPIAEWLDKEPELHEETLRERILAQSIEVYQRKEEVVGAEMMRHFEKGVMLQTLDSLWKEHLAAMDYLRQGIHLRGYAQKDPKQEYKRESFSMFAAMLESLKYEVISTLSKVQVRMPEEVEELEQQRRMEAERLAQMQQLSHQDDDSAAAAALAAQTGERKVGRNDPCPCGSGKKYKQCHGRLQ

Consider `O=C(c1cc(F)ccc1F)C1CCN(C(=O)c2ccccn2)CC1`, for which the Percent Effect in [1] was -3.32%; in assay [2] it was 13%; in [3] it was 3.21%; in [4], -2.77%; in the assay with Trypanosoma cruzi it was 1.27%; in assay [5], 3.58%. In addition, the Percent Effect is 17.1% in assay [6]; 21.7% in the assay filed under Homo sapiens; 7.62% in assay [7]; 23.5% in [8]; -13.2% in assay [9].
As for `CN(Cc1ccccc1)CC1(O)CCCN(CC(C)(C)C)C1=O` (stereo unspecified), the Percent Effect in [1] is -2.06%; in assay [2] it was 6.94%; in assay [3], -11.8%; in assay [4], 18.9%; in the assay on Trypanosoma cruzi, 5.15%; in [5], -1.77%. The Percent Effect is 1.4% in assay [6]; -1.36% in the assay listed under Homo sapiens; 3.16% in assay [7]; 0% in [8]; -0.279% in assay [9].
With `COc1ccc(-c2nc(CN3CC(n4cc(C)cn4)C3)no2)cc1`, the Percent Effect in assay [1] was -4.92%; in assay [2] it was 10.4%; in assay [3], -1.25%; in assay [4], 16.8%; in the assay on Trypanosoma cruzi it was 4.03%; in [5], 88.3%. Further, the Percent Effect in assay [6] is 12%; in the assay filed under Homo sapiens it was 12.7%; in assay [7], 6.45%; in assay [8], 21%; in assay [9], -9.02%.
With `O=C(c1ccn(-c2cccc(Cl)c2)n1)N1CCN(C2CC2)CC1`, the Percent Effect in assay [1] is -11.5%; in [2], 10.4%; in assay [3], -3.12%; in assay [4], 2.64%; with Trypanosoma cruzi it was -4.49%; in assay [5], -1.78%. Further, the Percent Effect was 27.5% in assay [6]; 29.6% in the assay listed under Homo sapiens; -0.971% in assay [7]; -4.88% in assay [8]; -3.18% in assay [9].
For the compound `Cc1cnn(C2CCCN(C(=O)CCCNc3ncccn3)C2)c1` (stereo unspecified), the Percent Effect in [1] is 0.326%; in assay [2], 21.6%; in assay [3], -4.82%; in assay [4] it was -6.78%; in the assay with Trypanosoma cruzi, -4.62%; in assay [5], 0%. Also, the Percent Effect in [6] is 10.3%; in the assay listed under Homo sapiens, 6.71%; in assay [7] it was -13.3%; in assay [8] it was 16.1%; in [9], -4.22%.
Regarding `CNC(=O)[C@@]12CCO[C@@H]1CCN(S(=O)(=O)c1cccc(C)c1)C2`, the Percent Effect in assay [1] was -2.33%; in [2], 10.8%; in [3], 2.22%; in [4], 0.794%; with Trypanosoma cruzi, 3.23%; in assay [5] it was 7.96%. In addition, the Percent Effect was 9.96% in assay [6]; 11.1% in the assay filed under Homo sapiens; 1.08% in [7]; 12.8% in [8]; -1.83% in [9].
Turning to `CC(C)C1CN(c2ncc(F)cn2)CCC(=O)N1Cc1ccc(F)cc1` (stereo unspecified), the Percent Effect in assay [1] was -2.05%; in [2], 12.5%; in assay [3], -4.48%; in assay [4], 14.3%; with Trypanosoma cruzi, 6.51%; in assay [5], 8.83%. For the same compound, the Percent Effect in assay [6] was 13.3%; in the assay listed under Homo sapiens it was -7.42%; in [7] it was 9.47%; in assay [8], 15.4%; in assay [9], -4.54%.
As for `CCOCCn1nc(C)cc1C(=O)N1CCOCC(CO)C1` (stereo unspecified), the Percent Effect in assay [1] is -2.3%; in assay [2] it was 18.9%; in assay [3], 0.311%; in [4], 24.4%; with Trypanosoma cruzi it was 7.14%; in assay [5] it was 31.9%. Besides, the Percent Effect was 22.1% in [6]; 1.44% in the assay filed under Homo sapiens; 3.7% in [7]; 12.2% in assay [8]; -10.6% in [9].
For the compound `O=S(=O)(c1ccccc1)N1CCCN(CCCn2ccnc2)CC1`, the Percent Effect was -1.12% in assay [1]; 0% in [2]; -5.54% in assay [3]; 24.8% in assay [4]; 5.38% with Trypanosoma cruzi; -0.248% in assay [5]. In addition, the Percent Effect in assay [6] is 3.35%; in the assay listed under Homo sapiens, -7.92%; in assay [7], 2.15%; in [8], 3.7%; in assay [9], -12.2%.
Regarding `Cc1cc(C)c(CNC(=O)NCC(c2ccccc2)N(C)C)c(=O)[nH]1` (stereo unspecified), the Percent Effect is -3.19% in assay [1]; -2.63% in assay [2]; -5.47% in assay [3]; 13.4% in [4]; 2.52% in the assay on Trypanosoma cruzi; 1.08% in [5]. Besides, the Percent Effect in [6] is -0.592%; in the assay filed under Homo sapiens it was 4%; in assay [7], 7.39%; in assay [8] it was 18.5%; in [9], -3.01%.
Turning to `CC(O)CN1CCN(Cc2cccc(C(=O)N(C)C)c2)CC1` (stereo unspecified), the Percent Effect in [1] was -4.84%; in [2] it was -141%; in assay [3], -53.4%; in assay [4] it was 5.64%; in the assay on Trypanosoma cruzi, 1.02%; in assay [5] it was -3.51%. The Percent Effect in assay [6] is -4.31%; in the assay listed under Homo sapiens it was 5.72%; in [7] it was 5.94%; in assay [8], 3.66%; in [9], 9.61%.
